# Measured values: PubChem BioAssay (EPA / NIEHS)
# Several values for one entry are separate records, joined by “and”; a condition that tells them apart may be missing. Equal values may be shown once. Records with an inconclusive call do not appear. More than one record can exist for a structure, and the calls need not agree. Activity calls are given as the source filed them. The calls were made as follows, unless noted: active = hit-call score of the fitted dose curve at least 0.9, where 1 is the maximum; inconclusive = response in the unintended direction; inactive = score below 0.9.
# What was measured:
# [1] = target: Retinoic acid receptor RXR-alpha (Homo sapiens) (UniProt P19793); test: OT_NURR1_NURR1RXRa_0480: Odyssey Thera (OT) 8-hour HEK293T Protein Complementation Assay for Nurr1/retinoid X receptor (RXR) (AID 2283385)
# Summary of the method: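 Read-out: fluorescence from protein-fragment complementation between Nurr1 and RXRα in human HEK293T cells, 8 h after dosing. DMSO served as negative control; increased signal counted as activity.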
# [2] = target: Retinoic acid receptor RXR-alpha (Homo sapiens) (UniProt P19793); test: OT_NURR1_NURR1RXRa_1440: Odyssey Thera (OT) 24-hour HEK293T Protein Complementation Assay for Nurr1/retinoid X receptor (RXR) (AID 2283386)
# Summary of the method: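 Fluorescence PCA read-out; HEK293T; 24 h post-dose; bait/prey fused to reporter fragments; gain-of-signal fit vs DMSO negative control.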
# [3] = target: Peroxisome proliferator-activated receptor gamma (Homo sapiens) (UniProt P37231); test: OT_PPARg_PPARgSRC1_0480: Odyssey Thera (OT) 8-hour Protein-Complementation Assay for Peroxisome Proliferator-activated Receptor Gamma / SRC-1 Co-activator (AID 2283387);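 also: nuclear to cytoplasmic split Venus YFP fluorescence ratio reporting PPARg SRC-1 interaction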
# Summary of the method: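 HEK293T transiently transfected with PPARg and SRC-1 fused to Venus YFP fragments, compounds 8 h at 37C. Fixed, Draq5-stained cells imaged; nuclear/cytoplasmic 488 nm fluorescence ratio over at least 350 cells per image; gain fitted versus DMSO.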
# [4] = target: Peroxisome proliferator-activated receptor gamma (Homo sapiens) (UniProt P37231); test: OT_PPARg_PPARgSRC1_1440: Odyssey Thera (OT) 24-hour Protein-Complementation Assay for Peroxisome Proliferator-activated Receptor Gamma/ SRC-1 Co-activator (AID 2283388)
# Summary of the method: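 Readout: nuclear-to-cytoplasmic 488 nm fluorescence ratio, ≥350 cells per image, 8 images per well, after 24 h compound exposure of HEK293T expressing PPARg/SRC-1 split-YFP fusions. Activity fitted in positive direction against DMSO.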
# [5] = CEETOX_H295R_11DCORT: CeeTox H295R High-throughput Steroidogenesis Assay for 11-Deoxycortisol (11DCORT) (AID 2283432; active = hit-call score of the fitted dose curve at least 0.9, where 1 is the maximum; inactive = score below 0.9;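 as to AC50: 11-deoxycortisol secreted into the medium measured by LC-MS/MS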); conditions: actives raise or lower the signal
# Summary of the method: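 H295R cells prestimulated 48 h with 10 uM forskolin, then exposed 48 h to chemical in 0.1% DMSO. 11-Deoxycortisol in medium quantified by HPLC-MS/MS after MTBE extraction; bidirectional fit versus DMSO. MTT viability read in same wells.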
# [6] = CEETOX_H295R_OHPREG: CeeTox H295R High-throughput Steroidogenesis Assay for OH-Pregnenolone (OHPREG) (AID 2283434; active = hit-call score of the fitted dose curve at least 0.9, where 1 is the maximum; inactive = score below 0.9); conditions: actives raise or lower the signal
# Summary of the method: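 Secreted 17alpha-hydroxypregnenolone measured by HPLC-MS/MS after liquid-liquid extraction. Human adrenal H295R cells received 48 h forskolin (10 uM) stimulation before 48 h chemical exposure at 0.1% final DMSO; MTT viability in same wells; bidirectional fit against DMSO.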
# [7] = CEETOX_H295R_OHPROG: CeeTox H295R High-throughput Steroidogenesis Assay for OH-Progesterone (OHPROG) (AID 2283435; active = hit-call score of the fitted dose curve at least 0.9, where 1 is the maximum; inactive = score below 0.9;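 as to AC50: 17alpha-hydroxyprogesterone secreted into medium measured by HPLC-MS/MS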); conditions: actives raise or lower the signal
# Summary of the method: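 HPLC-MS/MS quantification of 17alpha-hydroxyprogesterone secreted by H295R cells after 48 h chemical exposure, following 48 h 10 uM forskolin prestimulation. Gain or loss of signal fitted relative to DMSO. Viability checked by MTT in the same wells.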
# [8] = CEETOX_H295R_CORTIC: CeeTox H295R High-throughput Steroidogenesis Assay for Corticosterone (CORTIC) (AID 2283437; active = hit-call score of the fitted dose curve at least 0.9, where 1 is the maximum; inactive = score below 0.9); conditions: actives raise or lower the signal
# Summary of the method: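 Medium corticosterone was quantified by tandem mass spectrometry following 48 hours of chemical exposure (0.1% DMSO) in human H295R cells previously stimulated 48 hours with 10 uM forskolin. Viability checked by MTT; chemicals diluted and retested when viability fell below 70%.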
# [9] = CEETOX_H295R_CORTISOL: CeeTox H295R High-throughput Steroidogenesis Assay for Cortisol (AID 2283438; active = hit-call score of the fitted dose curve at least 0.9, where 1 is the maximum; inactive = score below 0.9;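 also: cortisol secreted into medium quantified by LC-MS/MS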); conditions: actives raise or lower the signal
# Summary of the method: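 Read-out: cortisol in culture medium by reverse-phase C18 HPLC with ESI-positive tandem MS, after MTBE liquid-liquid extraction. Cells: human adrenal H295R, forskolin-primed (10 uM, 48 h) before 48 h chemical exposure in 0.1% DMSO.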
# [10] = CEETOX_H295R_DOC: CeeTox H295R High-throughput Steroidogenesis Assay for DOC (AID 2283439; active = hit-call score of the fitted dose curve at least 0.9, where 1 is the maximum; inactive = score below 0.9); conditions: actives raise or lower the signal
# Summary of the method: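 Human adrenocortical H295R cells, passages up to 10, received 10 uM forskolin for 48 h before chemical addition. After another 48 h exposure in 0.1% DMSO, secreted DOC was measured by LC-MS/MS, with gain or loss fitted against DMSO controls.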
# [11] = CEETOX_H295R_ESTRADIOL: CeeTox H295R High-throughput Steroidogenesis Assay for Estradiol (AID 2283440; active = hit-call score of the fitted dose curve at least 0.9, where 1 is the maximum; inactive = score below 0.9;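 also: estradiol secreted into medium quantified by LC-MS/MS after dansyl derivatisation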); conditions: actives raise or lower the signal
# Summary of the method: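 H295R, 48 h forskolin (10 uM) prestim → 48 h compound, 0.1% DMSO final. Estradiol in medium: MTBE extraction, dansyl chloride derivatization, LC-MS/MS. Fit bidirectional vs DMSO baseline; MTT viability in same wells.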
# [12] = CEETOX_H295R_ESTRONE: CeeTox H295R High-throughput Steroidogenesis Assay for Estrone (AID 2283441; active = hit-call score of the fitted dose curve at least 0.9, where 1 is the maximum; inactive = score below 0.9;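 also: estrone secreted into medium measured by LC-MS/MS after dansyl derivatization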); conditions: actives raise or lower the signal
# Summary of the method: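 Forskolin-stimulated H295R cells are treated 48 h with chemical, and estrone in the medium is measured by LC-MS/MS. Activity is fitted in both directions relative to DMSO controls, with chemicals diluted until MTT viability reaches at least 70%.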
# [13] = CEETOX_H295R_PROG: CeeTox H295R High-throughput Steroidogenesis Assay for Progesterone (PROG) (AID 2283442; active = hit-call score of the fitted dose curve at least 0.9, where 1 is the maximum; inactive = score below 0.9); conditions: actives raise or lower the signal
# Summary of the method: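 Progesterone read-out: HPLC-MS/MS on MTBE extracts of conditioned medium after 48 h chemical exposure of forskolin-primed (10 uM, 48 h) H295R cells. Gain or loss of signal was fitted relative to DMSO baseline.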
# [14] = read-out: Tumor necrosis factor receptor superfamily member 6 (Homo sapiens) (UniProt P25445); test: LTEA_HepaRG_FAS: Life Technologies and Expression Analysis (LTEA) Assay for Fas cell surface death receptor (FAS) using HepaRG (AID 2283447; active = hit-call score of the fitted dose curve at least 0.9, where 1 is the maximum; inactive = score below 0.9); conditions: mRNA level, 48 h; actives raise or lower the signal
# Summary of the method: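 FAS transcript level was measured by TaqMan qRT-PCR against three housekeeping genes after 48 h chemical exposure. Cells were HepaRG, 0.5% DMSO vehicle, with a top concentration of 100 uM and half-log dilutions over eight points, in duplicate.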
# [15] = read-out: Cyclin D2 (CCND2), CCND2 (gene 894); test: LTEA_HepaRG_CCND2: Life Technologies and Expression Analysis (LTEA) Assay for Cyclin D2 (CCND2) using HepaRG (AID 2283449; active = hit-call score of the fitted dose curve at least 0.9, where 1 is the maximum; inactive = score below 0.9); conditions: mRNA level, 48 h; actives raise or lower the signal
# Summary of the method: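 CCND2 transcript levels, quantified by qRT-PCR and normalised to three housekeeping genes, were fitted bidirectionally against 0.5% DMSO. HepaRG cultures were dosed 48 h in duplicate with an 8-point half-log series up to 100 uM.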
# [16] = target: Bile acid receptor (Homo sapiens) (UniProt Q96RI1); test: OT_FXR_FXRSRC1_1440: Odyssey Thera (OT) 24-hour HEK293T Protein-Complementation Assay for Farnesoid X receptor/SRC-1 Co-activator (AID 2283384)
# Summary of the method: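 Fluorescence readout, 24 h post-dose, HEK293T; FXR and SRC-1 fused to complementary reporter fragments, association reconstitutes signal. Positive-direction fit vs DMSO baseline.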
# [17] = CEETOX_H295R_ANDR: CeeTox H295R High-throughput Steroidogenesis Assay for Androstenedione (ANDR) (AID 2283436; active = hit-call score of the fitted dose curve at least 0.9, where 1 is the maximum; inactive = score below 0.9); conditions: actives raise or lower the signal
# Summary of the method: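 Medium from 48 h chemical-treated H295R adrenal cells was extracted with MTBE and androstenedione measured by LC-MS/MS. Activity was fit in both directions relative to DMSO. Cytotoxic concentrations were re-tested after dilution until MTT viability reached ≥70%.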
# [18] = read-out: Cyclin D1 (CCND1), CCND1 (gene 595); test: LTEA_HepaRG_CCND1: Life Technologies and Expression Analysis (LTEA) Assay for Cyclin D1 (CCND1) using HepaRG (AID 2283451; active = hit-call score of the fitted dose curve at least 0.9, where 1 is the maximum; inactive = score below 0.9); conditions: mRNA level, 48 h; actives raise or lower the signal
# Summary of the method: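 qRT-PCR (Fluidigm 96.96 array) read-out of transcript level, housekeeping-normalized (ACTB/GAPDH/POLR2A). HepaRG cells, 48 h chemical exposure, 8-point half-log series from 100 uM, 0.5% DMSO vehicle; gain or loss relative to DMSO baseline.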
# [19] = read-out: Cyclin Dependent Kinase Inhibitor 1A (CDKN1A), CDKN1A (gene 1026); test: LTEA_HepaRG_CDKN1A: Life Technologies and Expression Analysis (LTEA) Assay for Cyclin Dependent Kinase Inhibitor 1A (CDKN1A) using HepaRG (AID 2283450; active = hit-call score of the fitted dose curve at least 0.9, where 1 is the maximum; inactive = score below 0.9); conditions: mRNA level, 48 h; actives raise or lower the signal
# Summary of the method: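 HepaRG, 48 h dosing, 8-pt half-log series from 100 uM top, 0.5% DMSO vehicle, duplicates. Readout: TaqMan qRT-PCR of CDKN1A transcript, housekeeping-normalized (ACTB, GAPDH, POLR2A). Up/down curve fit relative to DMSO.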
# [20] = read-out: Fatty acid synthase (Homo sapiens) (UniProt P49327); test: LTEA_HepaRG_FASN: Life Technologies and Expression Analysis (LTEA) Assay for Fatty Acid Synthase (FASN) using HepaRG (AID 2283448; active = hit-call score of the fitted dose curve at least 0.9, where 1 is the maximum; inactive = score below 0.9;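 as to AC50: differentiated human HepaRG liver cells in serum-free induction medium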); conditions: mRNA level, 48 h; actives raise or lower the signal
# Summary of the method: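 HepaRG, 48 h exposure, 8-pt half-log series top 100 uM, 0.5% DMSO vehicle, duplicates. Readout: FASN transcript by Fluidigm qRT-PCR; housekeeping-normalized; bidirectional curve fit vs DMSO baseline.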
# Sequence of Peroxisome proliferator-activated receptor gamma (Homo sapiens) (P37231 whole entry, looked up, the tested form may be a part): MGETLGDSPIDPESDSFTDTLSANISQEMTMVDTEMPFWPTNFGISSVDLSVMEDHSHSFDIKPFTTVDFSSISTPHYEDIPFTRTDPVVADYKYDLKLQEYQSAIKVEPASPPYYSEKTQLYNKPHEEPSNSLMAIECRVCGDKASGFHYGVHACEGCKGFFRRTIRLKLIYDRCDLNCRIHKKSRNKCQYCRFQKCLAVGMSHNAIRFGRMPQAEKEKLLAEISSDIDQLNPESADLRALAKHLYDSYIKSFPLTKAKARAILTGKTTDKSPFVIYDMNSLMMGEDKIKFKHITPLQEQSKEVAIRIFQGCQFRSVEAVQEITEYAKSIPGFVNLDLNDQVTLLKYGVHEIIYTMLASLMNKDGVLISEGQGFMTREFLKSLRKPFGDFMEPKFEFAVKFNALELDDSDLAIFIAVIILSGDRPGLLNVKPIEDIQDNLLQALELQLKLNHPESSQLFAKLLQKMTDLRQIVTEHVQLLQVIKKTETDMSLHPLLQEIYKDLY
# Sequence of Fatty acid synthase (Homo sapiens) (P49327 whole entry, looked up): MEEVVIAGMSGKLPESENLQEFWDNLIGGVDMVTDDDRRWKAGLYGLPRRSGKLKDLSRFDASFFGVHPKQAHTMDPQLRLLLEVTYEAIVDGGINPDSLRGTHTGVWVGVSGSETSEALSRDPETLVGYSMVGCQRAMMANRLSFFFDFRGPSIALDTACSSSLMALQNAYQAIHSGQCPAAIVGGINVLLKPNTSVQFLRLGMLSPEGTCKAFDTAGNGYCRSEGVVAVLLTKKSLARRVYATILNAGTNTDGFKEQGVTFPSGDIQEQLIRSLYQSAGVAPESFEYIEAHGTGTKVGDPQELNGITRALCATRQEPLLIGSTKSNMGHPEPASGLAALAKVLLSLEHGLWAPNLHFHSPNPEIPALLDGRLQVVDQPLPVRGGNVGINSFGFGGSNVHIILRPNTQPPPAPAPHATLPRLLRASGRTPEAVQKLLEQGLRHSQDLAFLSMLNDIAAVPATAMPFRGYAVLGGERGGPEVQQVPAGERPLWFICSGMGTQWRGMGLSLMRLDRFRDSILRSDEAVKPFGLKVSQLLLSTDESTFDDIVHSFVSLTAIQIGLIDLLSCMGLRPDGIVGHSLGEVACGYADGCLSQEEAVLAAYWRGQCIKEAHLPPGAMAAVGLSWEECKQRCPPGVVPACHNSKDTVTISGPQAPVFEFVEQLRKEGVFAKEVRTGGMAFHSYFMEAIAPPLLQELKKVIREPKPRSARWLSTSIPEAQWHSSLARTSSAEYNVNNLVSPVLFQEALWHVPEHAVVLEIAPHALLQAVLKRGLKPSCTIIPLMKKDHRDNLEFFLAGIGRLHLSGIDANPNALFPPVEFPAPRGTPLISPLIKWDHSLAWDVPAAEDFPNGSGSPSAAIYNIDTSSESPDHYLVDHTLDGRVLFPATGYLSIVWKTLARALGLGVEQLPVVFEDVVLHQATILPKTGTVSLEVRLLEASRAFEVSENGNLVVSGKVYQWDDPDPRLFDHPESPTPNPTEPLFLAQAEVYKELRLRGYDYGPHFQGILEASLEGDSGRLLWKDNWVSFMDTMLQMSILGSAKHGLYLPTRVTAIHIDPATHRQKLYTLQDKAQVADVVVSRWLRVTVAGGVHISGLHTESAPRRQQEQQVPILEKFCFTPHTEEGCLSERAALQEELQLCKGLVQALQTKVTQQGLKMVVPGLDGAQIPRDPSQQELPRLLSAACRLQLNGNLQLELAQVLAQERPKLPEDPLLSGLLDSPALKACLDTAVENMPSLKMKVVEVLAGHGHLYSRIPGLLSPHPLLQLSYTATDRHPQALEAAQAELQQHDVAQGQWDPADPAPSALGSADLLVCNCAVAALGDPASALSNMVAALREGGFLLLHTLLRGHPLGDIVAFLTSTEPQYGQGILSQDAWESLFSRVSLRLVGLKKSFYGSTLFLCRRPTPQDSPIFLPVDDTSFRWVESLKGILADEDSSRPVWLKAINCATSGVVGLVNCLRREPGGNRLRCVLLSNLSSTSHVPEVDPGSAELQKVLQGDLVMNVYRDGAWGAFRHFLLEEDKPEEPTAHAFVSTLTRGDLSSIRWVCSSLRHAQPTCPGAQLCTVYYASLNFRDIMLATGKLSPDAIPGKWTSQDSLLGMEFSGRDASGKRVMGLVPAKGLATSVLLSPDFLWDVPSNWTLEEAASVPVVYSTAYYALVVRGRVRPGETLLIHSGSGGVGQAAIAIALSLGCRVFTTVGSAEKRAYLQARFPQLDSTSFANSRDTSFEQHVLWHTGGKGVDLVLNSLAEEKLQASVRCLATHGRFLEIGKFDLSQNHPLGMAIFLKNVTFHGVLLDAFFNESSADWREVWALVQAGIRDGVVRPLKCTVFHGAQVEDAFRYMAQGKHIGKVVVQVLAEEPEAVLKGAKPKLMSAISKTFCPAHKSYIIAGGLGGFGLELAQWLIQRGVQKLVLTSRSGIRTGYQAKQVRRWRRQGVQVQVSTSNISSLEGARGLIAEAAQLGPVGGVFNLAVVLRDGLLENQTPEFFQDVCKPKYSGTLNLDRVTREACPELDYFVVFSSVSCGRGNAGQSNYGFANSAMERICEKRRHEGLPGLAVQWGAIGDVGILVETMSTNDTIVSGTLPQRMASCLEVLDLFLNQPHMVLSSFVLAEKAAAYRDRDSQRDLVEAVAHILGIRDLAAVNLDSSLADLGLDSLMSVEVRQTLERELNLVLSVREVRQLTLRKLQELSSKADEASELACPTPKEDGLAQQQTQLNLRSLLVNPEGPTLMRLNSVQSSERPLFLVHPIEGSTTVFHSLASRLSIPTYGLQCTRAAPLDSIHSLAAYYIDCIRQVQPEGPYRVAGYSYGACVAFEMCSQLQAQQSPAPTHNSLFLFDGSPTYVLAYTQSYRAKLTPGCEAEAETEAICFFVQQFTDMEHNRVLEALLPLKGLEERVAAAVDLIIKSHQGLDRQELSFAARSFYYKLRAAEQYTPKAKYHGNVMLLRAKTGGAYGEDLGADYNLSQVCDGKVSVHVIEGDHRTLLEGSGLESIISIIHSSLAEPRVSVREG
# Sequence of Retinoic acid receptor RXR-alpha (Homo sapiens) (P19793 whole entry, looked up, the tested form may be a part): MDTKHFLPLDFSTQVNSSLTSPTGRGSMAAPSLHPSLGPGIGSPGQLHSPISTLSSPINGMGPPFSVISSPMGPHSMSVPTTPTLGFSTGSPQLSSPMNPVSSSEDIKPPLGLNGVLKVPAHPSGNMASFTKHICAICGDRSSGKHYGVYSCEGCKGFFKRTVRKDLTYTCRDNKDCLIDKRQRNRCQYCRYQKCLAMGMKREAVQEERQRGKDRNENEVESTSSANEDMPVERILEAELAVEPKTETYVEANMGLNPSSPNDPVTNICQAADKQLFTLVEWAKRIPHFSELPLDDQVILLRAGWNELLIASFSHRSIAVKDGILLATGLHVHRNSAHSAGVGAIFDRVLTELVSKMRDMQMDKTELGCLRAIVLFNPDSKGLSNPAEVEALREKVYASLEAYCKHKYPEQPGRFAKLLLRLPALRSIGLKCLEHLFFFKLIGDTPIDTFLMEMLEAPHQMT
# Sequence of Bile acid receptor (Homo sapiens) (Q96RI1 whole entry, looked up, the tested form may be a part): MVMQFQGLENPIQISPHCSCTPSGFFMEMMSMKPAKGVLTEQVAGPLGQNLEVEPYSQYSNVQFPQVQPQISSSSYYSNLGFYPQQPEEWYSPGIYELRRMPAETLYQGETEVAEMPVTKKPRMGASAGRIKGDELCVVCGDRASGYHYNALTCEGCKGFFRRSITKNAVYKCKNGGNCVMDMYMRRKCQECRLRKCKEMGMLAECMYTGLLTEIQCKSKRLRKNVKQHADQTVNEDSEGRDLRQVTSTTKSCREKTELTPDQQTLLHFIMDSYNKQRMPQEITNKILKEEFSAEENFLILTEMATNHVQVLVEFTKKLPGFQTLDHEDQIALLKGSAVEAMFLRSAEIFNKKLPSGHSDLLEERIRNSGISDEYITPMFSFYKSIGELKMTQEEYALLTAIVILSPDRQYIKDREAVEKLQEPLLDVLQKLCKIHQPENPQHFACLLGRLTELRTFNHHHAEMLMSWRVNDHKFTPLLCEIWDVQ
smiles,measurement,setting,value
CC(C)(C)c1cc(/C=C2\SC(N)=NC2=O)cc(C(C)(C)C)c1O,outcome,[1],inactive
same,outcome,[2],inactive
same,AC50,[3],77.1 µM (active)
same,outcome,[3],inactive
same,AC50,[4],66 µM (active)
same,outcome,[4],inactive
same,outcome,[5],inactive
same,outcome,[6],inactive
same,AC50,[7],0.67 µM (active)
same,AC50,[8],0.754 µM (active)
same,outcome,[9],inactive
same,AC50,[10],0.866 µM (active)
same,outcome,[11],inactive
same,outcome,[12],inactive
same,AC50,[13],0.897 µM (active)
same,outcome,[14],inactive
same,outcome,[15],inactive
O=c1c(-c2ccc(O)cc2)coc2cc(O)cc(O)c12,AC50,[16],18.9 µM (active) and 20.5 µM (active) and 18.6 µM (active)
same,outcome,[16],inactive
same,AC50,[1],29 µM (active) [middle of 4 runs]
same,outcome,[1],inactive
same,outcome,[2],inactive
same,outcome,[3],inactive
same,outcome,[4],inactive
same,AC50,[5],11.9 µM (active)
same,AC50,[7],30.5 µM (active)
same,AC50,[17],14.1 µM (active)
same,outcome,[8],inactive
same,AC50,[9],12.4 µM (active)
same,AC50,[10],4.44 µM (active)
same,AC50,[13],12.4 µM (active)
same,outcome,[14],inactive
same,outcome,[15],inactive
same,outcome,[18],inactive
CO[C@H]1/C=C/O[C@@]2(C)Oc3c(C)c(O)c4c(O)c(c(/C=N/N5CCN(C)CC5)c(O)c4c3C2=O)NC(=O)/C(C)=C\C=C\[C@H](C)[C@H](O)[C@@H](C)[C@@H](O)[C@@H](C)[C@H](OC(C)=O)[C@@H]1C,outcome,[1],inactive
same,outcome,[2],inactive
same,outcome,[3],inactive
same,outcome,[4],inactive
same,outcome,[6],inactive
same,outcome,[7],inactive
same,outcome,[13],inactive
same,outcome,[14],inactive
same,outcome,[19],inactive
same,outcome,[18],inactive
Clc1cc(Cl)c2c(c1)N=C1CCCCCN1C2,outcome,[1],inactive
same,outcome,[2],inactive
same,outcome,[3],inactive
same,outcome,[4],inactive
same,outcome,[5],inactive
same,outcome,[6],inactive
same,outcome,[7],inactive
same,outcome,[8],inactive
same,outcome,[9],inactive
same,outcome,[10],inactive
same,outcome,[13],inactive
same,outcome,[14],inactive
same,outcome,[20],inactive
same,outcome,[15],inactive
same,outcome,[19],inactive
same,outcome,[18],inactive
CCCOC(=O)c1cc(O)c(O)c(O)c1,outcome,[1],inactive
same,outcome,[2],inactive
same,outcome,[3],inactive
same,outcome,[4],inactive
same,outcome,[14],inactive
same,outcome,[15],inactive
CCCCCCCCCCCCO,outcome,[16],inactive
same,outcome,[1],inactive
same,outcome,[3],inactive
same,outcome,[4],inactive
same,outcome,[14],inactive
same,outcome,[15],inactive
same,outcome,[19],inactive
CCN(CC)C(=O)c1cc(S(=O)(=O)Cc2ccccc2)c(N2CCC(c3ccccc3)CC2)cc1N(CC)CCN(C)C,AC50,[1],4.48 µM (active)
same,AC50,[2],4.48 µM (active)
same,outcome,[3],inactive
same,outcome,[4],inactive
same,AC50,[14],30.3 µM (active)
same,AC50,[20],4.87 µM (active)
same,outcome,[15],inactive
O=c1ccc2ccccc2o1,outcome,[1],inactive
same,outcome,[2],inactive
same,outcome,[3],inactive
same,outcome,[4],inactive
same,outcome,[14],inactive
same,outcome,[15],inactive
same,outcome,[19],inactive
same,outcome,[18],inactive
CC1=CC(=O)/C(=C(/C)O)C(=O)O1,outcome,[1],inactive
same,outcome,[2],inactive
same,outcome,[3],inactive
same,outcome,[4],inactive
same,outcome,[14],inactive
same,outcome,[20],inactive
same,outcome,[15],inactive
same,outcome,[19],inactive
